What was measured:
Test in all cases: PBM binding z-score (relative to random genomic background probes); higher = stronger binding; sequences stand for … in GC…GCGATTGACAGCGTAGAATGAAGG
[1] = test system: PPARg:RXRa IVT, anti-PPARg (NR concentration 270 nM, RXRa partner concentration 90 nM)
Method in brief: (§1)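 Binding z-scores were set against random background probes. The data came from custom Agilent 4×180K protein-binding microarrays carrying double-stranded probes with 34-nt variable regions, incubated 1 h with ligand-free nuclear receptor dimers. Partner-specific antibodies detected binding, and scanned fluorescence was regression-normalized.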

[2] = test system: PPARg DBDmut:RXRa IVT, anti-PPARg (DBD mutation: PPARg1 K132A/R137A, NR concentration 270 nM, RXRa partner concentration 90 nM)
Method in brief: as §1

[3] = test system: PPARg DBDmut IVT, anti-PPARg (DBD mutation: PPARg1 K132A/R137A, NR concentration 270 nM)
Method in brief: as §1

[4] = test system: PPARg homodimer (NR concentration 180 nM)
Method in brief: as §1

[5] = test system: PXR:RXRa (NR concentration 270 nM, RXRa partner concentration 90 nM)
Method in brief: as §1

[6] = test system: PXR homodimer (NR concentration 270 nM)
Method in brief: as §1

[7] = test system: RARa:RXR (NR concentration 270 nM, RXRa partner concentration 90 nM)
Method in brief: as §1

[8] = test system: RARa homodimer (NR concentration 270 nM)
Method in brief: as §1

[9] = test system: RARb:RXRa (NR concentration 270 nM, RXRa partner concentration 90 nM)
Method in brief: as §1

[10] = test system: RARb homodimer (NR concentration 270 nM)
Method in brief: as §1

[11] = test system: RARg:RXRa (NR concentration 270 nM, RXRa partner concentration 90 nM)
Method in brief: as §1

[12] = test system: RARg homodimer (NR concentration 270 nM)
Method in brief: as §1

[13] = test system: RXRa DBDmut IVT, anti-RXR (DBD mutation: RXRa K156A/R161A, NR concentration 90 nM)
Method in brief: as §1

[14] = test system: RXRa homodimer (NR concentration 180 nM)
Method in brief: as §1

[15] = test system: THRa:RXRa (NR concentration 90 nM, RXRa partner concentration 90 nM)
Method in brief: as §1

[16] = test system: THRa homodimer (NR concentration 90 nM)
Method in brief: as §1

[17] = test system: VDR homodimer (NR concentration 270 nM)
Method in brief: as §1

Sequence | PBM binding z-score [1] | PBM binding z-score [2] | PBM binding z-score [3] | PBM binding z-score [4] | PBM binding z-score [5] | PBM binding z-score [6] | PBM binding z-score [7] | PBM binding z-score [8] | PBM binding z-score [9] | PBM binding z-score [10] | PBM binding z-score [11] | PBM binding z-score [12] | PBM binding z-score [13] | PBM binding z-score [14] | PBM binding z-score [15] | PBM binding z-score [16] | PBM binding z-score [17]
TCTAGTTGGTCACGGAGGACACACACGACGGGTA | 2.32 | 1.35 | 1.02 | 0.981 | 0.558 | 0.193 | 0.682 | 0.611 | 2.19 | 2.13 | 1.55 | 2.32 | 0.501 | 0.864 | 1.83 | 1.27 | 0.76
ATATGTAGGTTACATCCGGGTCATCCAGGCTATG | 7.51 | 3.31 | 2.5 | 2.45 | 3.45 | 1.14 | 3.67 | 0.961 | 2.3 | 3.26 | 3.98 | 2.1 | 0.681 | 2.89 | 3.89 | 2.64 | 2.44
GATATAGGGTCAGCTAGAGGCCAGAGTATGGAAA | 3.12 | 0.476 | 0.427 | 1.99 | 3.23 | 0.376 | 4.57 | 0.593 | 4.34 | 3.75 | 6.81 | 5.11 | 1.67 | 4.63 | 3.42 | 0.95 | 0.867
AGTCAAAGTGCATCTAGGTAACGTAAGATATGCT | 2.46 | 0.878 | 0.653 | 0.197 | 0.516 | 0.154 | 0.595 | -0.00454 | 1.53 | 0.456 | 1.07 | 1.23 | 1.55 | 0.663 | 1.31 | -0.154 | 0.36
TCTTGTAGATCGATAGAGGTTAAGAAAGTGCGCT | 0.198 | 0.295 | 0.641 | 0.199 | 2.67 | 0.241 | 1.23 | 0.262 | 0.661 | 0.946 | 0.525 | 0.389 | 0.591 | 1.1 | 1.48 | -0.46 | 0.0902
CGAACTAGGTCATTGACAGGACAATGAATAGTAA | 8.41 | 3.96 | 1.94 | 1.77 | 2.07 | 0.487 | 2.45 | 0.188 | 3.77 | 2.88 | 4.78 | 4.69 | 2.44 | 2.79 | 2.91 | 0.699 | 1.62
AGTCAAAGTTCAGGACGAGGTAACGTTAAGCACG | 1.92 | 0.603 | 0.235 | 2.35 | 3.11 | 1.65 | 2.78 | 0.838 | 4.3 | 3.3 | 4.79 | 4.82 | 3 | 2.87 | 3.83 | 1.82 | 2.56
AAAACAGGGTCATCGTAGGCCAGAGTACGCACAG | 5.24 | 4.19 | 2.83 | 6.6 | 5.51 | 0.625 | 5.95 | 0.959 | 4.44 | 3.68 | 6 | 5.11 | 3.74 | 7.23 | 4.81 | 1.58 | 4.06
TAGCCTAAGTCATGCGGGCCAGTATAGTGTCGGC | -0.138 | -0.862 | -1.37 | -0.139 | -0.538 | -0.831 | -0.11 | -1.14 | -0.165 | -0.506 | -0.283 | -0.412 | -0.949 | -0.136 | -0.34 | -0.848 | -1.04
AGAATGAGGTCATTAAGATCAGGGAATTGCGGTC | 6.13 | 2.24 | 0.816 | 3.54 | 5.46 | 5.08 | 5.31 | 0.745 | 4.79 | 3.96 | 5.83 | 5.03 | 4.81 | 6.72 | 4.38 | 3.69 | 4.67
CGAACTAGGTCAAGGCCAGTGAATCTCCGCACGC | 8.42 | 3.5 | 2.31 | 1.99 | 1.35 | -0.029 | 2.32 | 0.0978 | 4.11 | 3.35 | 3.79 | 4.63 | 1.47 | 2.73 | 3.12 | 0.958 | 0.111
CCTACTGGGCCTAAGGTCATTGATTCCAATGCTC | 3.86 | -0.629 | -0.793 | 2.07 | 3.7 | 1.98 | 3.54 | 0.174 | 3.15 | 3.54 | 3.16 | 2.83 | 1.17 | 3.44 | 3.88 | 4.55 | 2.68
CGAACTAGGTCACCCAGGACAGTGAATACATTGA | 8.55 | 3.12 | 2.38 | 2.12 | 1.88 | 1.13 | 2.54 | 1.21 | 4.25 | 3.34 | 4.24 | 5.04 | 2.03 | 3.13 | 3.66 | 2.18 | 1.89
AATAAAGGGTCATCGTAGGCCAGAGTACGCACAG | 4.41 | 1.5 | 1.46 | 5.38 | 5.11 | 1.02 | 5.67 | 3.37 | 5.11 | 4.11 | 6.49 | 6.51 | 3.4 | 6.51 | 4.49 | 0.425 | 3.62
CGTCCGAGGTCATAGGAGGTCAGTGAAGACAGAT | 4.71 | 1.87 | 0.417 | 5.49 | 7.21 | 6.7 | 6.7 | 2.36 | 5.36 | 5.04 | 7.12 | 7.76 | 4.48 | 7.49 | 5.37 | 3.58 | 5.17
ATCGAAAGGTCTAAGGTGAGTATACCCACCCGAA | 1.2 | 0.696 | 0.446 | 0.384 | 0.515 | 0.247 | 1.35 | 0.59 | 1.53 | 1.08 | 1.27 | 1.29 | -0.301 | 1.25 | 2.28 | 1.67 | 0.152
CAGCATAGGTCAGGGCCAGTATAGGAGGAACGTT | 1.1 | -0.177 | -0.223 | 1.42 | 1.36 | 0.189 | 2.17 | 0.463 | 3.89 | 3.19 | 3.97 | 4.39 | 0.209 | 3.33 | 1.65 | -0.231 | -0.0525
